For 34 molecules, growth results are on record in PubChem BioAssay (NCI).

Assay in all cases: NCI-60 one-dose screen, 48 h (100 = growth as untreated, 0 = no growth, -100 = all killed)
Holding throughout (details): 10 µM unless noted

Assay [1] concerns BT-549 breast.
Assay [2] deals with MDA-MB-435 melanoma.
In assay [3] the test system is SW-620 colon.
The test system of assay [4] is MCF7 breast.
Assay [5] deals with HCT-116 colon.
Assay [6] deals with HCC-2998 colon.
Assay [7] concerns KM12 colon.

SMILES strings stand for the structures. About 83,000 compounds went through this panel and 20% of them were active in at least one assay; those are over-represented in the sample as a whole.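 Cell lines were cultured in 96-well plates, exposed to a single compound concentration, and assessed for percent growth 48 hours later.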 A number with no mark means an inactive call. The source made the active and inactive calls. The calls were made as follows: active = growth percent below 10; inactive = the rest.

As to `COc1cc2nc3c(=O)n(-c4ccc(C#N)cc4)cnn3c(=O)c2cc1OC`, the growth in assay [1] was 102%; in assay [2], 98.5%; in assay [3] it was 95.3%; in assay [4] it was 103%; in assay [5], 101%; in assay [6], 97%. Moreover, the growth in assay [7] is 91.7%.
As for `Cc1nccc2c3ccc(OCc4cn(-c5ccccc5)nn4)cc3n(CCCc3ccccc3)c12`, the growth in assay [1] was 81.3%; in assay [2], 87.7%; in assay [3] it was 69%; in assay [4] it was 51.3%; in assay [5], 54%; in assay [6], 102%. In assay [7], the growth was 78%.
`COc1ccc(-c2[nH]c3ccc(OC)cc3c2C=C(C#N)C#N)cc1`: the growth in assay [1] is 55.1%; in assay [2], -62.5% (active); in assay [3] it was 26.5%; in assay [4], 17.1%; in assay [5], 19%; in assay [6], 50.3%. For the same molecule, the growth in assay [7] is 20.1%.
For the molecule `CNC(=O)c1cc(Oc2ccc3c(c2)sc2nc(-c4ccc(NC(C)=O)cc4)cn23)ccn1`, the growth in assay [1] is 38.3%; in assay [2], 3.75% (active); in assay [3], 57.2%; in assay [4], 55%; in assay [5], 48.9%; in assay [6], 78.1%. In assay [7], the growth was 43.3%.
Turning to `COc1ccc(Cl)c([N+](=O)[O-])c1`, the growth in assay [1] is 104%; in assay [2], 99.6%; in assay [3], 103%; in assay [4], 95.5%; in assay [5] it was 108%; in assay [6], 104%. Further, the growth in assay [7] is 102%.
`Nc1cccc(C(=O)Nc2ccc3c(O)c(N=Nc4ccc(N=Nc5ccc(S(=O)(=O)O)cc5)cc4)c(S(=O)(=O)O)cc3c2)c1`: the growth in assay [1] was 98.6%; in assay [2] it was 105%; in assay [3], 107%; in assay [4], 97.2%; in assay [5], 95%; in assay [6], 114%. Besides, the growth in assay [7] was 108%.
As for `CC1(C)Cc2c(Br)c(Br)c(Br)c(OCC(O)CN3CCOCC3)c2O1` (stereo not drawn), the growth in assay [1] was 78%; in assay [2], 87.5%; in assay [3] it was 94.5%; in assay [4] it was 114%; in assay [5], 77.9%; in assay [6], 95.9%. Also, the growth in assay [7] was 95%.
With `N#Cc1c(-c2ccc(Cl)cc2)cc(-c2cc3ccccc3o2)nc1SCC(=O)c1ccc(Cl)cc1`, the growth was 112% in assay [1]; 104% in assay [2]; 94.2% in assay [3]; 112% in assay [4]; 94.1% in assay [5]; 102% in assay [6]. Also, in assay [7], the growth was 94.9%.
For `CC[C@]12C=CCN3CC[C@@]4(c5ccc(OC)cc5N(C)[C@H]4[C@@](O)(C(=O)OC)[C@@H]1OC(=O)CCC(=O)O[C@H]1CC[C@H]4[C@@H]5CC[C@H]6CC(=O)CC[C@]6(C)[C@H]5CC[C@]14C)[C@@H]32`, the growth is 11.6% in assay [1]; 29.4% in assay [2]; 21.3% in assay [3]; 9.98% (active) in assay [4]; 9.84% (active) in assay [5]; 41.4% in assay [6]. In addition, in assay [7], the growth is 22.4%.
Consider `CC(=O)Oc1c2c(nc3c1c1ccccc1n3Cc1ccccc1)-c1ccccc1C2`, for which the growth in assay [1] was 104%; in assay [2], 98.2%; in assay [3] it was 98.8%; in assay [4] it was 51.1%; in assay [5], 73.5%; in assay [6], 87.9%. Further, the growth in assay [7] was 88.7%.
`O=C1c2ccccc2C(=O)c2c1oc1c2c(=O)[nH]c2ccccc21`: the growth is 73.9% in assay [1]; 83.7% in assay [2]; 89.2% in assay [3]; 48.8% in assay [4]; 55.5% in assay [5]; 103% in assay [6]. The growth in assay [7] was 66.2%.
On to `Nc1cc(N)c(S(=O)(=O)O)cc1N=Nc1cc([N+](=O)[O-])ccc1O`, for which the growth is 105% in assay [1]; 112% in assay [2]; 108% in assay [3]; 94.7% in assay [4]; 94% in assay [5]; 109% in assay [6]. In addition, in assay [7], the growth was 106%.
Consider `CCCCn1c(=O)c(/C=C/C(=O)/C=C/c2ccc(OC)cc2)cc2cc(Cl)ccc21`, for which the growth in assay [1] is 89.4%; in assay [2], 95.6%; in assay [3], 18.3%; in assay [4] it was 34.4%; in assay [5] it was -67.1% (active); in assay [6], 90.7%. The growth in assay [7] is 25.9%.
For `CNCc1cccc2c1OCCOCCOCCN(CCN1CCOCC1)S(=O)(=O)c1ccc(cc1)-c1cnc(N)c(n1)C(=O)N2`, the growth in assay [1] is 22.3%; in assay [2], 47.3%; in assay [3], 43.4%; in assay [4], 37.8%; in assay [5] it was 35.9%; in assay [6], 48.2%. In assay [7], the growth was 37.5%.
For the molecule `CCn1cc(C(=O)O)c(=O)c2cc(F)c(N3CCN(CC(=O)Nc4ccc(/C(C)=N/OC)cc4)CC3)cc21`, the growth in assay [1] was 92.5%; in assay [2] it was 102%; in assay [3], 110%; in assay [4] it was 93.8%; in assay [5], 104%; in assay [6], 101%. The growth in assay [7] is 94.5%.
For `N#Cc1c(-c2ccc(F)cc2)c(C#N)c2c(C#N)c(N)nn2c1N`, the growth in assay [1] was 95.9%; in assay [2], 101%; in assay [3], 107%; in assay [4], 96.7%; in assay [5], 92.5%; in assay [6] it was 90.3%. Also, the growth in assay [7] was 94.1%.
On to `O=C(Nc1ccc2ncnc(Nc3ccc(F)c(Cl)c3)c2c1)c1ccccc1`, for which the growth was 74.2% in assay [1]; 80.4% in assay [2]; 88% in assay [3]; 47.2% in assay [4]; 47.2% in assay [5]; 98.7% in assay [6]. In assay [7], the growth is 79.6%.
Regarding `CCC1=C[C@H]2CN(CCc3c([nH]c4ccccc34)[C@@](C(=O)OC)(c3cc4c(cc3OC)N(C)[C@H]3[C@@](O)(C(=O)OC)[C@H](OC(C)=O)[C@]5(CC)[C@@H]6C[C@@H]6CN6CC[C@]43[C@@H]65)C2)C1`, the growth is 16.1% in assay [1]; -32.6% (active) in assay [2]; 29.2% in assay [3]; 7.76% (active) in assay [4]; 4.74% (active) in assay [5]; 22.2% in assay [6]. In addition, the growth in assay [7] is 16.2%.
With `COc1cccc(NC(=O)Nc2ccc(Nc3ncnc4[nH]c(C)c(C)c34)cc2)c1`, the growth in assay [1] is 97.7%; in assay [2] it was 102%; in assay [3], 110%; in assay [4], 91.1%; in assay [5] it was 116%; in assay [6], 115%. In addition, the growth in assay [7] is 70.6%.
As for `Cn1c2c(c3ccc(-c4ccn[nH]4)cc3c1=O)C(=O)c1ccccc1-2`, the growth in assay [1] was 50.5%; in assay [2], 77.6%; in assay [3], 31.1%; in assay [4] it was 9.04% (active); in assay [5], 21.9%; in assay [6] it was 79.8%. The growth in assay [7] was 15.7%.
As for `COc1cc(/C=N/Nc2nc(-c3ccc(F)cc3)c(C#N)c(N3CCOCC3)n2)ccc1O`, the growth in assay [1] is 94.3%; in assay [2], 97%; in assay [3], 95%; in assay [4], 93.2%; in assay [5] it was 96.8%; in assay [6], 117%. For the same molecule, the growth in assay [7] was 103%.
On to `COc1ccc(OCC(=O)OC(C)C)cc1`, for which the growth was 109% in assay [1]; 101% in assay [2]; 94.4% in assay [3]; 93.8% in assay [4]; 114% in assay [5]; 103% in assay [6]. The growth in assay [7] is 93.8%.
`NC(=O)CN1C(=O)c2ccccc2C1=O`: the growth is 86.6% in assay [1]; 106% in assay [2]; 103% in assay [3]; 95.3% in assay [4]; 102% in assay [5]; 103% in assay [6]. Also, the growth in assay [7] is 103%.
Regarding `Cc1nc2sc(C(=O)Nc3cccc(Cl)c3C)c(N)c2cc1C(C)O` (stereo not drawn), the growth in assay [1] is 51.3%; in assay [2], 1.51% (active); in assay [3], 38.5%; in assay [4], 16.6%; in assay [5], 13.9%; in assay [6], 30.4%. The growth in assay [7] is 19.1%.
For the molecule `COc1ccc(-c2nnc(N3CCN(C(=O)CN4CCN(c5ccccc5)CC4)CC3)nc2-c2ccc(OC)cc2)cc1`, the growth is -16.1% (active) in assay [1]; 22.7% in assay [2]; 35.7% in assay [3]; 11.7% in assay [4]; 8.34% (active) in assay [5]; 22.2% in assay [6]. Besides, in assay [7], the growth is 16.8%.
`C=C1C(=O)O[C@H]2[C@H]1CC/C(COC(=O)c1cn(C)c3ccccc13)=C\CC[C@@]1(C)O[C@@H]21`: the growth in assay [1] was -24.4% (active); in assay [2], -51.2% (active); in assay [3] it was -65.7% (active); in assay [4], -46.1% (active); in assay [5], -77.6% (active); in assay [6], 34.9%. In addition, the growth in assay [7] is 31.2%.
Turning to `Cc1[nH]c(N=Nc2ccccc2)nc1N=Nc1ccccc1`, the growth in assay [1] is 37.7%; in assay [2] it was 37.1%; in assay [3], 31.7%; in assay [4], 15.3%; in assay [5], 11.1%; in assay [6] it was 26.3%. The growth in assay [7] was 35.1%.
In the case of `O=C(N/N=C/C[C@@H]1[C@@H](/C=C/[C@@H](O)COc2cccc(Cl)c2)[C@H](O)C[C@@H]1O)c1ccncc1`, the growth in assay [1] is 95.3%; in assay [2], 99.8%; in assay [3], 94.2%; in assay [4] it was 99.1%; in assay [5], 92.7%; in assay [6], 104%. Moreover, the growth in assay [7] is 105%.
For the molecule `COc1ccc2[nH]c(=O)c(/C=C/C(=O)c3ccccc3OC)cc2c1`, the growth in assay [1] is 18.9%; in assay [2], -10% (active); in assay [3] it was 8.4% (active); in assay [4] it was 10%; in assay [5], 16%; in assay [6] it was 23.1%. For the same molecule, the growth in assay [7] is 4.37% (active).
As to `COc1cccc(NC(=O)Nc2ccc(Oc3ncnc4[nH]c(C)c(C)c34)cc2)c1`, the growth was 99.6% in assay [1]; 100% in assay [2]; 81.7% in assay [3]; 40.9% in assay [4]; 81.6% in assay [5]; 103% in assay [6]. Moreover, the growth in assay [7] is 52.2%.
On to `O=C(Nc1cccc(-c2cccc(F)c2)c1)C1CCN(Cc2cccc3cccnc23)CC1`, for which the growth in assay [1] is 76.3%; in assay [2] it was 35%; in assay [3] it was 43.3%; in assay [4], 19.9%; in assay [5] it was 33.8%; in assay [6], -70.4% (active). Besides, the growth in assay [7] was 53.3%.
For the molecule `C#C[C@@]1(O)[C@@H](CO)O[C@@H](n2cc(Cl)c3c(N)ncnc32)[C@@H]1O`, the growth in assay [1] is -32.9% (active); in assay [2], -12.3% (active); in assay [3], 2.67% (active); in assay [4], -40.6% (active); in assay [5], 4.58% (active); in assay [6] it was -33.8% (active). Further, in assay [7], the growth is 1.42% (active).
As for `O=C1NC(SCc2ccc(F)cc2)=N/C1=C/c1cccc(OCc2ccc(Cl)cc2)c1`, the growth in assay [1] was 87.2%; in assay [2], 88.5%; in assay [3], 54.1%; in assay [4], 64.1%; in assay [5], -10.9% (active); in assay [6], 92.1%. For the same molecule, the growth in assay [7] was 88.9%.
For `C#C[C@@]1(O)[C@@H](CO)O[C@@H](n2cc(Br)c3c(N)ncnc32)[C@@H]1O`, the growth in assay [1] was -45.5% (active); in assay [2] it was 14.6%; in assay [3] it was -0.395% (active); in assay [4], -18.4% (active); in assay [5], 3.16% (active); in assay [6], -22% (active). Further, the growth in assay [7] was 8.07% (active).
